Test results from PubChem BioAssay AID2544 (Sanford-Burnham Center for Chemical Genomics, 2010).
About 390 (0.12%) of roughly 330,000 compounds were called active. This is one part of a sample in which actives are shown more often than they occur.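 Rule for the calls: active = inhibition reaching a set limit with compound at 10 µM in the primary screen (cut at about 35% in these data); inactive = the rest.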

molecular target: Intestinal-type alkaline phosphatase (Homo sapiens) (UniProt P09923); assay: blockers of intestinal alkaline phosphatase activity – biochemical, luminescence, uHTS, primary screen (AID 2544); conditions: purified IAP, CDP-Star luminescence, 30 min; at 10 µM; active compounds read high;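 note: plate controls were DMSO wells with enzyme for no effect and no-enzyme buffer wells for full effect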
Sequence (P09923 whole entry, looked up): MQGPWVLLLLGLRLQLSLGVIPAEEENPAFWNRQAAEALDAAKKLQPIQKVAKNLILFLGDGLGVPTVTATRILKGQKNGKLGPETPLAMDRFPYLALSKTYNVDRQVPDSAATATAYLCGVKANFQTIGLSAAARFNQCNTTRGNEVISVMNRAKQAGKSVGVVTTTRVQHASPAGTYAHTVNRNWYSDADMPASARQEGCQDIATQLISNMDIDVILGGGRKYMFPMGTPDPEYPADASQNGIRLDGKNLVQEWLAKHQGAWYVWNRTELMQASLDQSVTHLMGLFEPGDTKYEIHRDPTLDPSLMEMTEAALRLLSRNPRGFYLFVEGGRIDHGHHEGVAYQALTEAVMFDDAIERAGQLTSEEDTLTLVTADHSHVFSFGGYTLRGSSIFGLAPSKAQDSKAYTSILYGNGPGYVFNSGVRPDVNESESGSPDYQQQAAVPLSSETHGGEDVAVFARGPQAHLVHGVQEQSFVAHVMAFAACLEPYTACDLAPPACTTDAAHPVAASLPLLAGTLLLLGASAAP

Row | SMILES | inhibition
1 | COc1ccc(C(C#N)N2N=C(C)CC2(C)C)cc1 (configuration not stated) | -6.2% (inactive)
2 | Cc1cccc(-c2nnc(SCC(=O)O)n2Cc2ccccc2)c1 | -16.7% (inactive)
3 | CCOC(=O)N1CCC(NC(=O)CN2C(=O)COc3ccc(C(C)(C)C)cc32)CC1 | -21.5% (inactive)
4 | CC(=NCc1ccc2c(c1)OCO2)C1=C(O)c2ccccc2C1=O | 82.2% (active)
5 | Cc1cc(C)c2c(Cn3ccnc3)cc(=O)oc2c1 | -7% (inactive)
6 | CC(C)Oc1c(Br)cc(Br)cc1/C=N/NC(N)=S | 14.7% (inactive)
7 | C[N+]1(CCNC(=O)/C=N/O)CCCCC1 | -34.9% (inactive)
8 | CC(C)C[C@H](NC(=O)[C@@H]1O[C@H]1C(=O)O)C(=O)NCCCCN=C(N)N | 14.6% (inactive)
9 | CC1C(=O)C(C)C(c2ccc(O)cc2)NC1c1ccc(O)cc1 (configuration not stated) | 4.6% (inactive)
10 | CN=C1SC(CC(=O)Nc2ccc(C(=O)O)cc2)C(=O)N1C (configuration not stated) | 15.6% (inactive)
11 | CC(=O)c1ccc(N2CCN(CC(=O)Nc3ccccc3N3CCOCC3)CC2)cc1 | 6.2% (inactive)
12 | CCNC(=S)N(CCc1c(C)[nH]c2ccc(C)cc12)Cc1ccco1 | 3.7% (inactive)
13 | CCOc1ccc(NC(=O)CN(C)C(=O)CCSc2ccc(F)cc2)cc1OCC | -1.7% (inactive)
14 | CC1CCCCC1NC(=O)c1cn(C)c2ccc(S(=O)(=O)N3CCOCC3)cc2c1=O (configuration not stated) | -21.4% (inactive)
15 | CCCc1cc(C(=O)N2CCCC(CO)(CCCc3ccccc3)C2)n(C)n1 (configuration not stated) | -5.7% (inactive)
16 | CC1O[C@@H](OC2C(O)C(C)O[C@H](OC(=O)[C@]34CCC(C)(C)C[C@H]3C3=CCC5[C@@]6(C)CC(O)C(O[C@@H]7OC(CO)C(O)[C@@H](O)[C@@H]7O)[C@@](C)(C(=O)O)C6CC[C@@]5(C)[C@]3(CO)CC4)C2O[C@H]2OC(C)[C@@H](O[C@@H]3OCC(O[C@@H]4OC(CO)C(O)[C@H](O)C4O)[C@@H](O)[C@@H]3O)[C@H](O)C2O)C(O)C(O)C1O (some centres not stated) | -8.3% (inactive)
17 | Cc1cc([N+](=O)[O-])nn1CCCC(=O)Nc1cccnc1Cl | 6.1% (inactive)
18 | O=C(O)CCn1c(O)c(C=C2N=c3ccccc3=N2)sc1=S | -32.1% (inactive)
19 | CSc1ccc(CNC(=O)c2ccc(NC(=O)C3=CSCCO3)cc2)cc1 | 17.2% (inactive)
20 | COc1ccc2c(c1OC)C(=O)N(c1ccc(O)cc1)C2 | -4.8% (inactive)
21 | COc1ccc(C2C(C#N)=C(N)N(c3ncn[nH]3)C3=C2C(=O)CCC3)cc1 (configuration not stated) | 6.9% (inactive)

Row | SMILES | inhibition
22 | O=C(CSc1nccn1-c1cccc(F)c1)NC1CCCC1 | 2.7% (inactive)
23 | CCc1ccc(NC(=O)NC(C)c2ccc3c(c2)OCO3)cc1 (configuration not stated) | -18.5% (inactive)
24 | c1csc(-c2nnc(COc3ncnc4sccc34)o2)c1 | 13.5% (inactive)
25 | COc1ccc(-c2cn3ccc(C)cc3n2)cc1 | -3.2% (inactive)
26 | CCCC1C(c2ccccc2)C(C#N)(C#N)C2(C#N)CC1(N)NC2=O (configuration not stated) | -3.9% (inactive)
27 | Cc1ccc2occ(/C=N/NC(=O)c3ccccc3C)c(=O)c2c1 | 13% (inactive)
28 | O=c1c(/C=N/O)coc2ccc(Cl)cc12 | 54.1% (active)
29 | O=C(CNC(=O)c1cc(=O)[nH]c2ccccc12)Nc1ccc(F)c(F)c1 | -5.1% (inactive)
30 | COc1ccccc1C(=O)N(C1=NC(C)CS1)c1ccc(Cl)cc1 (configuration not stated) | -3% (inactive)
31 | FC(F)(F)c1ccnc(Oc2ccc(C3=NCCS3)cc2)c1 | 10.4% (inactive)
32 | CC(=O)c1ccc(S(=O)(=O)Nc2ccc(-c3ccc4nncn4n3)cc2)cc1 | -1.5% (inactive)
33 | CCOC(=O)c1ccc(NC(=S)Nc2cc(C)cc(C)n2)cc1 | -2% (inactive)
34 | Cc1ccc(CN2CCN(Cc3cccc(C)n3)CC2CCO)cc1 (configuration not stated) | 4.3% (inactive)
35 | COC(=O)c1cc2c(ccn2C)n1C | 15.7% (inactive)
36 | CC(=O)c1cccc(NC(=O)C2CCCN2S(=O)(=O)c2cccc3nsnc23)c1 (configuration not stated) | 18.3% (inactive)
37 | O=C(C[n+]1cc(Br)cc2ccccc21)c1ccc(F)cc1 | -5.7% (inactive)
38 | CCCC(C(=O)NCc1ccco1)N(C(=O)CNS(=O)(=O)c1ccccc1)C1CCCC1 (configuration not stated) | -14.9% (inactive)
39 | CC(C(=O)N1CCc2ccccc21)N(C)CC(=O)Nc1ccc(F)cc1 (configuration not stated) | 22.6% (inactive)
40 | COc1cccc(-n2c(=O)c3c(C)c(C(=O)N(C)C)sc3n(CC(=O)NCCc3ccc(OC)c(OC)c3)c2=O)c1 | -1.6% (inactive)
41 | COc1ccccc1C(=O)OCC(=O)Nc1cccc(S(=O)(=O)NC2=NCCCCC2)c1 | 19.2% (inactive)
42 | COc1ccc(N2CCN(C(=O)COC(=O)c3cccc(S(=O)(=O)Nc4ccccc4OC)c3)CC2)cc1 | 9.2% (inactive)
